Experimental data as given in PubChem BioAssay AID1159580 (chemical genetic matrix, 2015).
“And” between values parts separate entries of the source, which are not always exact repeats. Equal values may be shown once. Screen size: about 5,500 compounds; about 2,000 (36%) were called active. Not shown: some 18% with an inconclusive outcome. No stated cut-off is given here; in the data, active means normalized growth mostly below about 0.91 (no sharp cut-off); inconclusive means no clear call, values can overlap the other calls; inactive means mostly above about 0.92. This is one part of the list.

Assay: chemical genetic growth profiling, strain panel (AID 1159580);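 further: tested at 20 µM; growth read once vehicle control cultures reached saturation at 30 °C; 1 = growth at the plate median or of vehicle wells; lower values mean less growth of the strain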
Conditions: S. cerevisiae deletion strains, growth OD

Measured: normalized growth

O=P1(N(CCCl)CCCl)NCCCO1 (stereo not given)
inactive: locus YAL013W, strain DEP1, active compounds read low 0.998 and 0.974 | locus YAL021C, strain ccr4, active compounds read low 0.995 | locus YAL026C, strain drs2, active compounds read low 0.981 | locus YAL030W, strain snc1, active compounds read low 1.01 | locus YAL040C, strain CLN3, active compounds read low 0.973 | locus YBL061C, strain skt5, active compounds read low 1.01 | locus YBR009C, strain hhf1, active compounds read low 1.01 | locus YBR021W, strain FUR4, active compounds read low 1.02 | locus YBR023C, strain chs3, active compounds read low 1.02 | locus YBR171W, strain sec66, active compounds read low 1 | locus YBR229C, strain ROT2, active compounds read low 1 | locus YBR231C, strain swc5, active compounds read low 0.995 | locus YBR279W, strain paf1, active compounds read low 1 | locus YCL011C, strain gbp2, active compounds read low 1.01 | locus YCL016C, strain dcc1, active compounds read low 1.04 | locus YCL029C, strain bik1, active compounds read low 1.03 | locus YCL061C, strain MRC1 (second series), active compounds read low 1 | locus YCL061C, strain MRC1, active compounds read low 1 | locus YCL069W, strain vba3, active compounds read low 0.995 | locus YCR088W, strain abp1, active compounds read low 1 | locus YDL005C, strain med2, active compounds read low 0.99 | locus YDL035C, strain GPR1, active compounds read low 1.02 | locus YDL040C, strain nat1, active compounds read low 0.998 | locus YDL074C, strain BRE1, active compounds read low 1.03 | locus YDL101C, strain DUN1, active compounds read low 1.01 | locus YDL185W, strain tfp1, active compounds read low 1.01 | locus YDL192W, strain arf1, active compounds read low 1.03 | locus YDR001C, strain nth1, active compounds read low 0.992 | locus YDR069C, strain doa4, active compounds read low 1 | locus YDR101C, strain arx1, active compounds read low 1.02 | locus YDR137W, strain rgp1, active compounds read low 1.01 | locus YDR150W, strain NUM1, active compounds read low 0.996 | locus YDR159W, strain sac3, active compounds read low 0.99 | locus YDR162C, strain NBP2, active compounds read low 1.01 | locus YDR195W, strain ref2 0.977 | locus YDR297W, strain sur2, active compounds read low 1.03 | locus YDR318W, strain mcm21, active compounds read low 1.03 | locus YDR334W, strain swr1, active compounds read low 0.994 | locus YDR335W, strain msn5, active compounds read low 1.01 | locus YDR363W, strain ESC2, active compounds read low 0.962 | locus YDR388W, active compounds read low 1.02 | locus YDR392W, strain spt3, active compounds read low 0.941 | locus YDR502C, strain sam2, active compounds read low 1.06 | locus YEL003W, strain gim4, active compounds read low 0.991 | locus YEL037C, strain rad23, active compounds read low 0.984 | locus YEL061C, strain CIN8 (second series), active compounds read low 0.98 | locus YEL061C, strain CIN8, active compounds read low 1 | locus YER002W, strain NOP16, active compounds read low 1.01 | locus YER015W, strain faa2, active compounds read low 1.02 | locus YER016W, strain bim1, active compounds read low 0.997 | locus YER110C, active compounds read low 1.05 | locus YER111C, strain swi4, active compounds read low 0.995 | locus YER155C, strain BEM2 (second series), active compounds read low 0.936 | locus YER155C, strain BEM2, active compounds read low 0.996 | locus YER167W, strain BCK2, active compounds read low 1 | locus YFR010W, strain ubp6, active compounds read low 0.971 | locus YGL078C, strain dbp3, active compounds read low 1.03 | locus YGL086W, strain mad1, active compounds read low 1.03 | locus YGL167C, strain pmr1, active compounds read low 1.01 | locus YGL173C, strain kem1, active compounds read low 1.01 | locus YGL227W, strain vid30, active compounds read low 0.992 | locus YGL240W, strain doc1, active compounds read low 0.983 | locus YGL248W, strain PDE1, active compounds read low 1.01 | locus YGL253W, strain hxk2, active compounds read low 0.987 | locus YGR078C, strain PAC10, active compounds read low 0.988 | locus YGR135W, strain pre9, active compounds read low 1.04 | locus YGR229C, strain SMI1, active compounds read low 1 | locus YGR252W, strain gcn5, active compounds read low 1.07 | locus YHR013C, strain ard1, active compounds read low 1.03 | locus YHR027C, strain rpn1, active compounds read low 1.01 | locus YHR030C, strain SLT2, active compounds read low 1.01 and 0.994 | locus YHR079C, strain IRE1 (second series), active compounds read low 1.03 | locus YHR079C, strain IRE1, active compounds read low 0.991 | locus YHR094C, strain hxt1, active compounds read low 1.03 | locus YHR129C, strain ARP1, active compounds read low 1 | locus YHR142W, strain chs7, active compounds read low 1.02 | locus YHR200W, strain rpn10, active compounds read low 1.02 | locus YIL066C, strain RNR3, active compounds read low 1.02 | locus YIL073C, strain SPO22, active compounds read low 1.01 | locus YIL125W, strain kgd1, active compounds read low 1.02 | locus YIR030C, strain dcg1, active compounds read low 1.03 | locus YJL092W, strain hpr5, active compounds read low 1.01 | locus YJL095W, strain BCK1 (second series), active compounds read low 1.01 | locus YJL095W, strain BCK1, active compounds read low 1.03 and 0.99 | locus YJL115W, strain asf1, active compounds read low 0.994 | locus YJL129C, strain trk1, active compounds read low 1.02 | locus YJL134W, strain LCB3, active compounds read low 1.01 | locus YJL154C, strain vps35, active compounds read low 0.988 | locus YJL164C, strain tpk1, active compounds read low 1.01 | locus YJL166W, strain qcr8, active compounds read low 1.03 | locus YJL168C, strain set2, active compounds read low 1.02 | locus YJL187C, strain SWE1 (second series), active compounds read low 1.01 | locus YJL187C, strain SWE1, active compounds read low 1.02 | locus YJR043C, strain POL32, active compounds read low 1.01 | locus YJR066W, strain TOR1, active compounds read low 1 | locus YJR075W, strain HOC1, active compounds read low 1 | locus YKL009W, strain mrt4, active compounds read low 0.957 | locus YKL068W, active compounds read low 1 | locus YKL160W, strain elf1, active compounds read low 1.03 | locus YKR001C, strain vps1, active compounds read low 1.03 | locus YKR026C, strain gcn3, active compounds read low 0.993 | locus YKR091W, strain srl3, active compounds read low 1.01 | locus YLL001W, strain dnm1, active compounds read low 1.04 | locus YLL026W, active compounds read low 1.01 | locus YLL041C, strain sdh2, active compounds read low 0.991 | locus YLR027C, strain aat2, active compounds read low 0.992 | locus YLR039C, strain RIC1, active compounds read low 1.02 | locus YLR058C, strain SHM2, active compounds read low 1.01 | locus YLR102C, strain apc9, active compounds read low 1.02 | locus YLR113W, strain HOG1, active compounds read low 0.994 | locus YLR221C, strain rsa3, active compounds read low 1.07 | locus YLR258W, strain gsy2, active compounds read low 1.01 | locus YLR262C, strain YPT6 (second series), active compounds read low 1.01 | locus YLR262C, strain YPT6, active compounds read low 1.01 | locus YLR268W, strain sec22, active compounds read low 1.03 | locus YLR320W, strain mms22, active compounds read low 1.05 | locus YLR330W, strain CHS5, active compounds read low 1.01 | locus YLR342W, strain FKS1 (second series), active compounds read low 1.02 | locus YLR342W, strain FKS1, active compounds read low 1 | locus YLR357W, strain rsc2, active compounds read low 0.984 | locus YLR370C, strain arc18, active compounds read low 1.02 | locus YLR371W, strain rom2, active compounds read low 1.02 | locus YLR384C, strain iki3, active compounds read low 1 | locus YLR418C, strain cdc73, active compounds read low 1.1 | locus YML016C, strain PPZ1, active compounds read low 1 | locus YML032C, strain rad52, active compounds read low 1.03 | locus YML120C, strain ndi1, active compounds read low 1.04 | locus YML124C, strain tub3, active compounds read low 1.04 | locus YMR058W, strain fet3, active compounds read low 0.99 | locus YMR078C, strain ctf18, active compounds read low 1.03 | locus YMR125W, strain sto1, active compounds read low 0.981 | locus YMR129W, active compounds read low 0.991 | locus YMR205C, strain PFK2, active compounds read low 1.03 | locus YMR223W, strain ubp8, active compounds read low 1.05 | locus YMR231W, strain pep5, active compounds read low 0.997 | locus YMR263W, strain SAP30, active compounds read low 1.01 and 1 | locus YMR307W, strain GAS1, active compounds read low 1.03 and 0.994 | locus YNL067W, strain RPL9B, active compounds read low 1.01 | locus YNL071W, strain lat1, active compounds read low 0.991 | locus YNL128W, strain TEP1, active compounds read low 1.02 and 0.983 | locus YNL175C, strain NOP13, active compounds read low 0.989 | locus YNL183C, strain NPR1, active compounds read low 0.946 | locus YNL197C, strain WHI3, active compounds read low 0.976 | locus YNL209W, strain ssb2, active compounds read low 1.01 | locus YNL224C, strain SQS1, active compounds read low 0.995 | locus YNL233W, strain BNI4, active compounds read low 1.02 | locus YNL248C, strain rpa49, active compounds read low 0.914 | locus YNL250W, strain rad50, active compounds read low 1.03 | locus YNL271C, strain bni1, active compounds read low 1.02 | locus YNL298W, strain CLA4, active compounds read low 1.04 | locus YNL307C, strain MCK1, active compounds read low 1.02 | locus YNL322C, strain KRE1 (second series), active compounds read low 1.01 | locus YNL322C, strain KRE1, active compounds read low 0.996 | locus YNR049C, strain mso1, active compounds read low 0.993 | locus YNR052C, strain pop2, active compounds read low 1.02 | locus YOL147C, strain pex11, active compounds read low 1.02 | locus YOR001W, strain rrp6, active compounds read low 0.934 | locus YOR061W, strain CKA2, active compounds read low 1.02 | locus YOR069W, strain VPS5, active compounds read low 1.01 | locus YOR070C, strain gyp1, active compounds read low 1.01 | locus YOR080W, strain dia2, active compounds read low 1.01 | locus YOR083W, strain WHI5 (second series), active compounds read low 0.978 | locus YOR083W, strain WHI5, active compounds read low 1.05 | locus YOR106W, strain vam3, active compounds read low 1.06 | locus YOR136W, strain idh2, active compounds read low 1.03 | locus YOR144C, strain elg1, active compounds read low 1.05 | locus YOR184W, strain ser1, active compounds read low 1.08 | locus YOR231W, strain MKK1, active compounds read low 1 | locus YOR265W, strain rbl2, active compounds read low 1.01 | locus YOR270C, strain vph1, active compounds read low 1.04 | locus YOR290C, strain snf2, active compounds read low 1.03 | locus YOR316C, strain cot1, active compounds read low 1.04 | locus YPL051W, strain arl3, active compounds read low 1.02 | locus YPL055C, strain LGE1, active compounds read low 1 | locus YPL078C, strain atp4, active compounds read low 0.991 | locus YPL106C, strain sse1, active compounds read low 1.04 | locus YPL240C, strain hsp82, active compounds read low 1 | locus YPL256C, strain CLN2, active compounds read low 0.992 | locus YPR119W, strain clb2, active compounds read low 1.03 | locus YPR141C, strain kar3, active compounds read low 1.01 | locus YPR163C, strain tif3, active compounds read low 1.02 | locus YPR167C, strain met16, active compounds read low 1.02 | strain wtn01, active compounds read low 1.06
active: locus YKL085W, strain MDH1 (second series), active compounds read low 1.08 [resistant] | locus YKL085W, strain MDH1, active compounds read low 1.08 [resistant]
